Reference: PubChem BioAssay (NCATS)
Inconclusive results are not listed. Entries that show only a call come without a potency. Values without a mark were called inactive. Activity calls are given as the source filed them. Calls follow the shape of the dose curve; as a rule, active = well fitted inhibition curve with a large enough effect; inconclusive = small, poorly fitted or top-dose-only effect; inactive = flat fitted curve, though single readings scatter.

Target: Calcium and integrin-binding protein 1 (Homo sapiens) (UniProt Q99828)
Sequence (Q99828 whole entry, looked up): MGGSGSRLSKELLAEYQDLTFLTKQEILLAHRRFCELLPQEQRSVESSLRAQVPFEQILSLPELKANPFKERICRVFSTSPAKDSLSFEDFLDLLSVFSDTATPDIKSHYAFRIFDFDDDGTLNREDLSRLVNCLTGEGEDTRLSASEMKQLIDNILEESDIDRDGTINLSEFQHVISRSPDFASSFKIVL
Assay: Primary qHTS for Identification of Calcium Integrin Binding Protein 1 (CIB1) Competitor (AID 1508620);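 also: GST tagged CIB1 binding a fluorescein labelled alphaIIb integrin peptide tracer; top concentration of the series differs between compounds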
Conditions: CIB1-GST / FITC-alphaIIb peptide fluorescence polarization; series mostly up to 57.7 µM
How it was run: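 Fluorescence polarization competition: CIB1-GST (1 uM final) preincubated with compound 15 min at room temperature, then FITC-labeled alphaIIb peptide (100 nM final) added for another 15 min. Polarization read at Ex 480/Em 540.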

Compound | Potency | activity change, negative = inhibition
CCNC(=O)OC1CCN(c2nncc3cc(OC)c(OC)cc23)CC1 | inactive | 
Cc1c(-c2ccc3c(c2)OCO3)oc2ccc(C(O)C(C)O)cc12 (stereo unspecified) | inactive | 
COc1cc(O)c(C(=O)O)c(CCc2ccccc2)c1 | inactive | 
C/C=C(\C)C(=O)OC1CC2C(CC=C3CC(OC4CC(OC)C(OC5CC(OC)C(OC6CC(OC)C(OC7CC(OC)C(OC8CC(OC)C(OC9OC(CO)C(O)C(O)C9O)C(C)O8)C(C)O7)C(C)O6)C(C)O5)C(C)O4)CCC32C)C2(O)CCC(C(C)=O)C12C (stereo unspecified) |  | 0.354% [at 12.4 µM]
CC1OC(OC2CCC3(C)C(CCC4(C)C3C=CC35OCC6(CCC(C)(C)CC63)CCC45C)C2(C)CO)C(OC2OC(CO)C(O)C(O)C2O)C(O)C1OC1OC(CO)C(O)C(O)C1O (stereo unspecified) | inactive | 
COc1c2c(c(C)c3c1C(=O)OC3)OC1(C)CC(O)C34OC(OC)(CC(O)C3(C)C1C2)OC4(C)C (stereo unspecified) | inactive | 
O=C1OC(c2ccc(O)cc2)C(O)=C1Cc1ccccc1 (stereo unspecified) | inactive | 
C=CCC/C=C/C#CCCCCCCCC[C@H]1C(=O)O[C@H](C)[C@@H]1O | inactive | 
C=C[C@]1(C)C[C@@H](OC(=O)CSC2C[C@H]3CC[C@@H](C2)N3C)[C@]2(C)[C@H](C)CC[C@]3(CCC(=O)[C@H]32)[C@@H](C)[C@@H]1O (stereo partly specified) | inactive | 
C=C1CC2C3(C)C(O)CC(=O)C(C)(C)C3C(O)C(OC(C)=O)C2(C)C2C(=O)OC(C)(C(=O)OC)C(=O)C12C (stereo unspecified) | inactive | 
CC1(C)CC[C@]2(C(=O)O[C@@H]3O[C@H](CO)[C@@H](O)[C@H](O)[C@H]3O)[C@H](O)C[C@]3(C)C(=CCC4[C@@]5(C)CC[C@H](O[C@@H]6OC[C@@H](O)[C@H](O)[C@H]6O)[C@@](C)(C(=O)O)C5CC[C@]43C)[C@@H]2C1 (stereo partly specified) | inactive | 
CC(=O)O[C@@H]1C[C@@H](C)[C@](O)(CCC2=CC(=O)OC2)[C@@]2(C)CCCC(C)(C)C12 (stereo partly specified) | inactive | 
C/C=C/C=C/C=C/C(=O)O[C@@H]1C=C(CO)[C@](O)(CO)[C@@]2(C)CCCC(C)(C)[C@H]12 | inactive | 
C/C(=C\C(=O)C(C)C1CCC2C3=C(CCC21C)C1(C)CCC(=O)C(C)(C)C1(O)CC3)C(C)(C)O (stereo unspecified) | inactive | 
CC1=C2C[C@H]3OC(=O)[C@H](O)[C@@]4(O)[C@@H](C)[C@@H](O)[C@H](O)C([C@@]2(C)[C@H](O)[C@@H](O)C1)[C@@]34C (stereo partly specified) | inactive | 
CCC(C)/C=C(C)/C=C/C1=CC2=CC(=O)C(C)(O)C(OC(C)=O)C2CO1 (stereo unspecified) | inactive | 
CC(=O)OC12CC(C)C(OC(=O)c3ccccc3)C1/C=C(/C)C(OC(=O)c1ccccc1)CC(=O)C(C)(C)/C=C/C(C)C2=O (stereo unspecified) | inactive | 
COc1ccc(C2COc3cc(O)ccc3C2)c(O)c1OC (stereo unspecified) | inactive | 
CC(=O)N[C@H]1[C@H](O[C@H]2CC[C@]3(C)C4CC=C5[C@@H]6CC(C)(C)CC[C@]6(C(=O)O)[C@H](O)C[C@@]5(C)[C@]4(C)CC[C@H]3C2(C)C)O[C@H](CO)[C@@H](O)[C@@H]1O (stereo partly specified) | inactive | 
COc1c(C)c(OCC=C(C)C)cc2c1CNC2=O | inactive | 
CC(=O)OC1CC2C(C)(C)C(=O)C=CC2(C)C2CC(=O)C3=C(CCC3C3=CC(O)OC3=O)C12C (stereo unspecified) | inactive | 
CC(=O)OC1C(CO)OC(O[C@H]2[C@H](OC(=O)[C@]34CCC(C)(C)C[C@H]3C3=CCC5[C@@]6(C)CC[C@H](O[C@@H]7O[C@H](C(=O)O)[C@@H](O)[C@H](O[C@@H]8OC[C@@H](O)[C@H](O)[C@H]8O)[C@H]7O[C@@H]7O[C@H](CO)[C@H](O)[C@H](O)[C@H]7O)[C@@](C)(C=O)C6CC[C@@]5(C)[C@]3(C)C[C@H]4O)O[C@H](C)[C@H](OC3OC(C)C(OC4OCC(O)C(O)C4O)C(O)C3O)[C@@H]2O)C(O)C1O (stereo partly specified) |  | 4.08% [at 12.4 µM]
CC(C)[C@](O)(c1ccc2cc(OC(F)F)c(OC(F)F)cc2c1)c1cn[nH]n1 | inactive | 
CC1(C)CC[C@]2(C(=O)O)CC[C@]3(C)C(=CCC4[C@@]5(C)CC[C@H](O[C@H]6O[C@H](C(=O)O)[C@@H](O)[C@H](O[C@@H]7O[C@H](CO)[C@H](O)[C@H](O)[C@H]7O)[C@H]6O)C(C)(C)C5CC[C@]43C)[C@@H]2C1 (stereo partly specified) | inactive | 
CC(CCO)CCC1C2(C)CCCC(C)(C)C2CC[C@@]1(C)O (stereo partly specified) | inactive | 
COc1c2cc(c(O)c1OC)CCCCC(O)CCc1ccc(O)c-2c1 (stereo unspecified) | inactive | 
C/C=C(\C)C1C(C)=CC2CCC(OS(=O)(=O)O)C(C)C2C1/C=C/C=C/C(=O)O (stereo unspecified) | inactive | 
CC1(C)CC[C@]2(C(=O)O)CC[C@]3(C)C(=CCC4[C@@]5(C)C[C@@H](O)[C@H](O)[C@@](C)(CO)C5[C@H](O)C[C@]43C)[C@@H]2C1 (stereo partly specified) | inactive | 

System: not listed separately
Assay: Primary qHTS for inhibitors of nuclear receptor binding SET domain protein 2 (NSD2) in an isogenic RCH-ACV NSD2 p.E1099K mutant (9B) (AID 1645876); also: nearly all actives have a fitted effect of over 70% in size
Conditions: RCH-ACV (leukaemia line) NSD2 E1099K (9B) viability, CellTiter-Glo, 72 h; series mostly up to 44.9 µM

Compound | Potency
Cc1c(Cc2ccc3ccccc3n2)c2cc(F)ccc2n1CC(=O)O | inactive
CC(=O)NC(Cc1c[nH]c2ccccc(=O)c12)C(=O)O (stereo unspecified) | inactive
COc1ccc(CC(NC(C)=O)C(=O)O)cc1 (stereo unspecified) | inactive
